The values that follow are results of earlier work, collected in PubChem BioAssay AID977611.

This data set is described as follows: PubChem AID 977611. The settings on record: PDB protein-ligand complexes, literature Kd.

Out of some 3,900 compounds screened, about 3,900 (100%) were called active. The limit is not given here; nearly all actives have Kd up to about 4200 µM. So high a share suggests a set chosen from earlier hits. The list shows a part of the results. Where a SMILES comes first, the peptide text is derived from it. Non-standard residues stand in square brackets, D forms with d. Square brackets hold non-standard residues; d marks the D form. Residues, ends and D or L forms follow the SMILES beside them. Peptide text beside a SMILES is read from it. [ ]: non-standard residue; d: D form. Orn(CH(NH2)2) = NC(N)NCCC[C@H](N)C(=O)O; Lys(Me2) = CN(C)CCCC[C@H](N)C(=O)O

As to `CC(=O)[C@]1(O)CC2=C(C(=O)C3=C(C(=O)c4ccccc4C3=O)C2O)[C@@H](O[C@H]2C[C@H](N)[C@H](O)[C@H](C)O2)C1` (some centres undefined), the Kd (protein: Chitinase A, PDB entry 3arq) is 0.4 µM (active). Consider `CCC/C=C/CCO[C@H]1O[C@H](CO)[C@@H](O)[C@H](O)[C@@H]1O`, for which the Kd (protein: Protein FimH, PDB entry 4lov) is 0.0171 µM (active). Regarding `CC(=O)NCCCC[C@H](N)C(=O)O`, the Kd (protein: Chromatin structure-remodeling complex protein Rsc4(36340), PDB entry 2r0y) was 1000 µM (active). Turning to `C[C@H](CCCCN(C)C)NC(=O)[C@@H](N)CCCNC(N)N`, for the setting “protein: Tumor suppressor p53-binding protein 1, PDB entry 2ig0”, the Kd was 19.7 µM (active).

Turning to `CN(C)CCCC[C@H](N)C(=O)O`, the Kd (protein: Tumor suppressor p53-binding protein 1 tandem tudor domain, PDB entry 3lgl) is 0.9 µM (active).

Regarding `N[C@@H](CCS)C(=O)O`, the Kd (protein: Betaine-Homocysteine S-Methyltransferase from Homo sapiens, PDB entry 4m3p) was 4 µM (active). On to `CC(C)[C@H](N)C(=O)N[C@@H](Cc1ccc(O)cc1)C(=O)N[C@@H](Cc1c[nH]c2ccccc12)C(=O)N[C@@H](Cc1ccccc1)C(=O)O` (H-VYWF-OH), for which the Kd (protein: Protease degS, PDB entry 2r3y) is 3.2 µM (active). On to `CC(C)C[C@H](NC(=O)[C@H](C)NC(=O)[C@H](Cc1c[nH]c2ccccc12)NC(=O)[C@H](Cc1ccc(O)cc1)NC(=O)[C@H](CCC(=O)O)NC(=O)[C@H](C)NC(=O)[C@H](Cc1ccccc1)NC(=O)[C@H](CO)NC(=O)[C@@H](N)[C@@H](C)O)C(=O)N[C@@H](CC(C)C)C(=O)N[C@@H](CO)C(=O)O`, for which, under “protein: human MDM2, PDB entry 3lnz”, the Kd is 0.00049 µM (active). For the compound `CC(C)C[C@H](NC(=O)[C@H](CC(C)C)NC(=O)[C@H](CC(N)=O)NC(=O)[C@H](Cc1c[nH]c2ccccc12)NC(=O)[C@H](Cc1ccc(O)cc1)NC(=O)[C@H](CCC(=O)O)NC(=O)[C@H](C)NC(=O)[C@H](Cc1ccccc1)NC(=O)[C@H](CO)NC(=O)[C@@H](N)[C@@H](C)O)C(=O)N[C@H](C=O)CO` (H-TSFAEYWNLLS-aldehyde), the Kd (protein: E3 ubiquitin-protein ligase Mdm2, PDB entry 3eqs) was 0.0033 µM (active). Take `C[C@H](N)C(=O)N[C@@H](CCCNC(N)N)C(=O)N[C@H](C(=O)N[C@@H](C)C(=O)O)[C@@H](C)O` (H-A[Orn(CH(NH2)2)]TA-OH): for the setting “protein: WD-repeat protein 5(WDR523), PDB entry 2h9p”, the Kd was 192 µM (active). For `C[C@H](N)C(=O)N[C@@H](CCCNC(N)N)C(=O)N[C@H](C(=O)O)[C@@H](C)O`, the Kd (protein: ING4, PDB entry 2vnf) was 3 µM (active). For `C[C@H](N)C(=O)N[C@@H](CCCNC(N)N)C(=O)N[C@H](C(=O)N[C@@H](CCCCN)C(=O)N[C@@H](C)C(=O)O)[C@@H](C)O` (H-A[Orn(CH(NH2)2)]TKA-OH), the Kd (protein: Baculoviral IAP repeat-containing protein 5, human Survivin, PDB entry 3uef) is 21 µM (active).

Regarding `C[C@H](NC(=O)CNC(=O)[C@@H](N)CS)C(=O)N[C@@H](CCCNC(N)N)C(=O)O` (H-CGA[Orn(CH(NH2)2)]-OH), the Kd (protein: ?-chain of Hepatocyte growth factor-like protein, PDB entry 2asu) is 0.001 µM (active). Regarding `C[C@@H](O)[C@H](NC(=O)CNC(=O)[C@@H](N)CCCNC(N)N)C(=O)O`, for the setting “protein: Proto-oncogene tyrosine-protein kinase Src, PDB entry 4hxj”, the Kd was 74.3 µM (active). Turning to `OC[C@H]1CN[C@@H](O)[C@@H](O)[C@@H]1O`, where the note is “protein: MANNOSYL-OLIGOSACCHARIDE 1,2-ALPHA-MANNOSIDASE, PDB entry 4ayr”, the Kd is 0.099 µM (active). As to `C[C@H]1NC(=NCCC[C@H](N)C(=O)O)N[C@H]1O`, under “protein: Advanced glycosylation end product-specific receptor V domain, PDB entry 2mov”, the Kd was 0.04 µM (active). Regarding H-AGGPTIEEVD-OH, under “protein: Protein UNC-45, PDB entry 4i2w”, the Kd is 121 µM (active). With `C[C@H](NC(=O)[C@H](CCCCN)NC(=O)[C@H](CCCCN)NC(=O)[C@H](CCCCN)NC(=O)[C@@H](NC(=O)[C@H](CO)NC(=O)CNC(=O)[C@H](CCCCN)NC(=O)[C@@H]1CCCN1C(=O)[C@H](CCC(=O)O)NC(=O)[C@@H]1CCCN1C(=O)[C@H](CCC(=O)O)NC(=O)[C@H](CCCCN)NC(=O)[C@H](CCCNC(N)N)NC(=O)[C@H](CCCCN)NC(=O)[C@H](C)NC(=O)[C@@H](N)CO)[C@@H](C)O)C(=O)N[C@@H](CCCCN)C(=O)N[C@H](C(=O)O)[C@@H](C)O` (H-SAK[Orn(CH(NH2)2)]KEPEPKGSTKKKAKT-OH), the Kd (protein: Importin subunit alpha-2, PDB entry 3uvu) was 0.042 µM (active). In the case of `C[C@H](N)C(=O)N1CCC[C@H]1C(=O)N1CCC[C@H]1C(=O)NCC(=O)N[C@H](C(=O)N[C@@H](C)C(=O)N[C@@H](CCCNC(N)N)C(=O)N[C@@H](CCCNC(N)N)C(=O)N[C@@H](CCCCN)C(=O)N[C@@H](CCCNC(N)N)C(=O)N[C@@H](CCCCN)C(=O)N[C@@H](C)C(=O)N[C@@H](CC(=O)O)C(=O)N[C@@H](CO)C(=O)O)[C@@H](C)O` (H-APPGTA[Orn(CH(NH2)2)][Orn(CH(NH2)2)]K[Orn(CH(NH2)2)]KADS-OH), the Kd (protein: Signal recognition particle 43 kDa protein, chloroplast, PDB entry 2hug) was 1.06 µM (active). With `C[C@H](N)C(=O)N[C@@H](C)C(=O)N[C@@H](CCCCN(C)C)C(=O)N[C@@H](CO)C(=O)N[C@H](C(=O)NCC(=O)NCC(=O)O)[C@@H](C)O` (H-AA[Lys(Me2)]STGG-OH), where the note is “protein: Euchromatic histone-lysine N-methyltransferase 1(Glp), PDB entry 3b95”, the Kd was 7 µM (active). Take H-DPGEGPST-OH: the Kd (protein: Ubiquitin carboxyl-terminal hydrolase 7(USP7), PDB entry 1yy6) was 0.86 µM (active). Regarding `C[C@H](NC(=O)[C@@H](NC(=O)CNC(=O)[C@@H]1CCCN1C(=O)[C@@H]1CCCN1C(=O)[C@H](C)NC(=O)[C@H](CCCCN)NC(=O)[C@@H](N)CCC(N)=O)[C@@H](C)O)C(=O)N[C@@H](CCCNC(N)N)C(=O)N[C@@H](CCCNC(N)N)C(=O)N[C@@H](CCCCN)C(=O)N[C@@H](CCCNC(N)N)C(=O)N[C@@H](CCCCN)C(=O)O` (H-QKAPPGTA[Orn(CH(NH2)2)][Orn(CH(NH2)2)]K[Orn(CH(NH2)2)]K-OH), the dissociation constant (Kd) (protein: A. thaliana cpSRP43 Delta CD3, PDB entry 3ui2) was 0.43 µM (active).

In the case of `C[C@H](N)C(=O)N[C@@H](CCCNC(N)N)C(=O)N[C@H](C(=O)N[C@@H](CCCCN(C)C)C(=O)N[C@@H](CCC(N)=O)C(=O)N[C@H](C(=O)N[C@@H](C)C(=O)N[C@@H](CCCNC(N)N)C(=O)N[C@@H](CCCCN(C)C)C(=O)N[C@@H](CO)C(=O)N[C@H](C(=O)NCC(=O)NCC(=O)N[C@@H](CCCCN)C(=O)N[C@@H](C)C(=O)N1CCC[C@H]1C(=O)NCC(=O)NCC(=O)O)[C@@H](C)O)[C@@H](C)O)[C@@H](C)O`, the Kd (protein: heterochromatin protein 1 (HP1), PDB entry 1guw) is 1.9 µM (active).

As for `CC(C)[C@H](NC(=O)[C@@H]1CCCN1C(=O)[C@@H](N)Cc1ccc(O)cc1)C(=O)N[C@@H](CCCCN)C(=O)N[C@@H](CCCCN)C(=O)N[C@@H](CCCCN)C(=O)N[C@@H](C)C(=O)N[C@@H](CCCNC(N)N)C(=O)N[C@@H](CCCCN(C)C)C(=O)N[C@@H](CO)C(=O)N[C@@H](C)C(=O)NCC(=O)O` (H-YPVKKKA[Orn(CH(NH2)2)][Lys(Me2)]SAG-OH), the Kd (protein: Human Chromobox Homolog 3 (CBX3), PDB entry 3tzd) is 52 µM (active).

One may read the Kd as a measure of binding affinity in units of concentration.
